Data taken from PubChem BioAssay (Tox21).
Inconclusive results are not listed. The source made the active and inactive calls. Unless noted, calls follow the shape of the dose curve; as a rule, active = well fitted curve in the direction sought with a large enough effect in the repeat runs; inconclusive = weak or mixed curves; inactive = no such curve, though single readings can be large; an effect the other way counts as inactive or inconclusive.

Legend:
[1] = target: Aryl hydrocarbon receptor (Homo sapiens) (UniProt P35869); experiment: qHTS assay to identify small molecule that activate the aryl hydrocarbon receptor (AhR) signaling pathway (AID 743085); also: nearly all actives have a fitted effect of over 15% in size; also: potency is read from the fitted curve at half-maximal effect;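 as to activation: HG2L7.5c1 human HepG2 liver cells with stably integrated DRE-driven firefly reporter; series mostly up to about 70 µM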
Sequence of Aryl hydrocarbon receptor (Homo sapiens) (P35869 whole entry, looked up): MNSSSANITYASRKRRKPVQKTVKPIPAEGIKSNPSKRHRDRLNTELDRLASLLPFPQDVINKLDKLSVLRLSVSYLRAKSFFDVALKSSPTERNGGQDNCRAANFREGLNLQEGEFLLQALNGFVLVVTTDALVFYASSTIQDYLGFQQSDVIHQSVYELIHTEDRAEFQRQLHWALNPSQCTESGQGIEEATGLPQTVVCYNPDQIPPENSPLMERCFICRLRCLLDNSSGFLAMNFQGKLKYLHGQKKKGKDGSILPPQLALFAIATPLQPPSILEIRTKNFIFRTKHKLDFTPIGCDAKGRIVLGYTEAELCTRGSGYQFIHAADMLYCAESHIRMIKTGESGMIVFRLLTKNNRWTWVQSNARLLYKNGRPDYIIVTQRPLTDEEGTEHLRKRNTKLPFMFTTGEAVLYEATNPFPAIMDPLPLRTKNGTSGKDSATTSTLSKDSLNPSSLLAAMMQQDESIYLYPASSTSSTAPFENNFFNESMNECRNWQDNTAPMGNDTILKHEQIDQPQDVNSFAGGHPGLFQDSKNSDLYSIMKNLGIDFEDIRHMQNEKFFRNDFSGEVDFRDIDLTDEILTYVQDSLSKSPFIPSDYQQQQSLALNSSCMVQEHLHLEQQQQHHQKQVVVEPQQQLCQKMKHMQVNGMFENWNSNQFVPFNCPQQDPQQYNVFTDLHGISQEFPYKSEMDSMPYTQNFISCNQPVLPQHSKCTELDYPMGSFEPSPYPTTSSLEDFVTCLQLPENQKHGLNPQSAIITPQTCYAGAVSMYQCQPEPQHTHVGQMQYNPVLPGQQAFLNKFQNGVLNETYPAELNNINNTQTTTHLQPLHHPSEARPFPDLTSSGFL
Procedure, shortened: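 24 h compound exposure, 37C, HepG2-derived HG2L7.5c1 cells with DRE-responsive luciferase. Readouts: fluorescence viability, then luminescence at room temperature after 30 min.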

[2] = qHTS assay to identify small molecule that activate the aryl hydrocarbon receptor (AhR) signaling pathway - cell viability counter screen (AID 743086);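 also: HepG2 liver cells carrying the AhR DRE luciferase reporter; series mostly up to about 70 µM; nearly all actives have a fitted effect of over 45% in size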
Procedure, shortened: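 HepG2-AhR-luc (HG2L7.5c1) cells, 4000/well, treated 24 h at 37 C with compound; viability measured as CellTiter-Fluor fluorescence after 30 min in the same wells as the luciferase read.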

[3] = target: Peroxisome proliferator-activated receptor gamma (Homo sapiens) (UniProt P37231); experiment: qHTS assay to identify small molecule agonists of the peroxisome proliferator-activated receptor gamma (PPARg) signaling pathway (AID 743094; active = well fitted activation curve with a large enough effect in the signal ratio in the repeat runs, not every such curve was filed as active; the % refers to the signal ratio)
Sequence of Peroxisome proliferator-activated receptor gamma (Homo sapiens) (P37231 whole entry, looked up): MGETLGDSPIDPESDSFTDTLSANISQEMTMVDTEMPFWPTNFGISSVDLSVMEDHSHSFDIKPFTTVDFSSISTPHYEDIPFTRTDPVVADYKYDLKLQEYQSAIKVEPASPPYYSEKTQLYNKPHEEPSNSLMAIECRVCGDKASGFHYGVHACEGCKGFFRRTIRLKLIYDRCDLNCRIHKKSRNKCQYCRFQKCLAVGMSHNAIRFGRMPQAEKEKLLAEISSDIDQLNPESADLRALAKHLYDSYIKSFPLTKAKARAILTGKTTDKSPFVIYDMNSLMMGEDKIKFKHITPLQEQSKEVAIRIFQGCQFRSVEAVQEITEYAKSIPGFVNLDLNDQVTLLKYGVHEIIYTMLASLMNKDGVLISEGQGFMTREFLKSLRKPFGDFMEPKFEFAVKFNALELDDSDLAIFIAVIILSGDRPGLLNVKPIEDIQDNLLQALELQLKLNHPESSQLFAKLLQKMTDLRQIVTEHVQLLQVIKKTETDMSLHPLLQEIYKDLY
Procedure, shortened: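 Beta-lactamase FRET fluorescence was the read-out after a 1 h room-temperature substrate step, following 17 h compound treatment at 37C of HEK293H cells expressing a UAS-driven bla reporter responsive to PPARg.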

[4] = qHTS assay to identify small molecule antagonists of the peroxisome proliferator-activated receptor gamma (PPARg) signaling pathway - cell viability counter screen (AID 743194); settings: Potency: co-treated with 50 nM rosiglitazone; also: nearly all actives have a fitted effect of over 55% in size
Procedure, shortened: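 Cytotoxicity counter screen in PPARg-bla HEK293H cells, same wells as reporter assay. Compounds plus 50 nM rosiglitazone (final) for 17 h at 37 C, then viability read by CellTiter-Glo luminescence.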

[5] = qHTS assay for small molecule agonists of the antioxidant response element (ARE) signaling pathway (AID 743202; active = well fitted activation curve with a large enough effect in the signal ratio in the repeat runs, not every such curve was filed as active; the % refers to the signal ratio; also: potency is read from the fitted curve at half-maximal effect)
Procedure, shortened: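 ARE-bla HepG2 cells (beta-lactamase reporter under the antioxidant response element), plated 5 hours, then exposed to compounds 16 hours at 37 C. LiveBLAzer B/G FRET substrate added for 2 hours at room temperature; fluorescence intensity read.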

[6] = qHTS assay for small molecule agonists of the antioxidant response element (ARE) signaling pathway - cell viability counter screen (AID 743203; calls by dose curve; also: nearly all actives have a fitted effect of over 55% in size)
Procedure, shortened: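 HepG2 cells carrying ARE-driven beta-lactamase; 2,000 cells/well; 5 hrs plating; compound pinned from DMSO; 16 hrs 37C/5% CO2; CellTiter-Glo added; 30 min RT; luminescence.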

[7] = qHTS assay for small molecule activators of the heat shock response signaling pathway - cell viability counter screen (AID 743209); also: nearly all actives have a fitted effect of over 50% in size
Procedure, shortened: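 Luminescence from CellTiter-Glo, added after the beta-lactamase FRET read, gave the viability signal. Cells were HSE-bla HeLa treated with DMSO-dissolved compounds for 5 h at 37 C following overnight plating.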

[8] = qHTS assay for small molecule activators of the heat shock response signaling pathway (AID 743210; active = well fitted activation curve with a large enough effect in the signal ratio in the repeat runs, with a control signal flat, not every such curve was filed as active; the % refers to the signal ratio; also: series mostly up to about 63 µM)
Procedure, shortened: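 HSE-bla HeLa cells (beta-lactamase reporter under heat shock response elements), plated overnight, then exposed to compounds 5 h at 37 C; LiveBLAzer B/G FRET substrate added, 2.5 h at room temperature, fluorescence intensity read.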

[9] = qHTS assay to identify small molecule agonists of the peroxisome proliferator-activated receptor delta (PPARd) signaling pathway - cell viability counter screen (AID 743211); also: nearly all actives have a fitted effect of over 55% in size
Procedure, shortened: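 Luminescent ATP viability assay (CellTiter-Glo, 30 min RT) in UAS-bla HEK293H cells carrying the PPAR delta reporter construct, 3000 cells/well, after a 17 h compound treatment at 37 C.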

[10] = target: Peroxisome proliferator-activated receptor delta (Homo sapiens) (UniProt Q03181); experiment: qHTS assay to identify small molecule agonists of the peroxisome proliferator-activated receptor delta (PPARd) signaling pathway (AID 743212; calls by dose curve)
Sequence of Peroxisome proliferator-activated receptor delta (Homo sapiens) (Q03181 whole entry, looked up): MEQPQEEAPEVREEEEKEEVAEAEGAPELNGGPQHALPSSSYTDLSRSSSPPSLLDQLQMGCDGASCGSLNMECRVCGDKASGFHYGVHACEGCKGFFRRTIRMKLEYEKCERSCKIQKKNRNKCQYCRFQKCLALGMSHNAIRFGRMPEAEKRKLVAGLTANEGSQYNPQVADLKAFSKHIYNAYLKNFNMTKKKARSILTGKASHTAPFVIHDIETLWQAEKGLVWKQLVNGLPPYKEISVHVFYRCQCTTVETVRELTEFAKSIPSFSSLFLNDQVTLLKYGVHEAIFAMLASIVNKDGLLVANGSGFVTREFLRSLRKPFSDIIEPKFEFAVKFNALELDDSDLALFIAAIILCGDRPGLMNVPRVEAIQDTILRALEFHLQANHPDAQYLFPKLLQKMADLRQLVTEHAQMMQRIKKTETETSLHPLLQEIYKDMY
Procedure, shortened: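 GeneBLAzer UAS-bla HEK293H cells carrying a PPARδ construct were exposed to compounds at 37 °C. Beta-lactamase activity was read by FRET fluorescence after 2 h at room temperature with LiveBLAzer B/G substrate.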

[11] = qHTS assay to identify small molecule antagonists of the peroxisome proliferator-activated receptor delta (PPARd) signaling pathway - cell viability counter screen (AID 743213); also: nearly all actives have a fitted effect of over 50% in size
Procedure, shortened: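 HEK293H cells with the PPARd UAS-bla reporter, co-treated 17 h at 37 C with compounds and L165041 (300 nM final), were lysed with CellTiter-Glo. Luminescence indicated viable cell content.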

[12] = target: Peroxisome proliferator-activated receptor delta (Homo sapiens) (UniProt Q03181); experiment: qHTS assay to identify small molecule antagonists of the peroxisome proliferator-activated receptor delta (PPARd) signaling pathway (AID 743215; active = well fitted inhibition curve with a large enough effect in the signal ratio in the repeat runs, not every such curve was filed as active; the % refers to the signal ratio;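 also: cells stimulated with agonist L165041 at 300 nM final during compound exposure; series mostly up to about 62 µM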)
Procedure, shortened: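 Read-out is beta-lactamase FRET fluorescence, measured 2 h after substrate addition at room temperature. Beforehand, UAS-bla HEK293H cells carrying the PPARd reporter were exposed to compounds with L165041 at 300 nM final for 17 h at 37 C.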

[13] = qHTS assay to identify small molecule agonists of the farnesoid-X-receptor (FXR) signaling pathway - cell viability counter screen (AID 743218); also: nearly all actives have a fitted effect of over 45% in size
Procedure, shortened: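 HEK 293T FXR-bla cells; 5 h pre-incubation, 16 h compound exposure at 37 C; LiveBLAzer substrate 2 h RT, then CellTiter-Glo 30 min RT, luminescence.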

[14] = qHTS assay to identify small molecule antagonists of the farnesoid-X-receptor (FXR) signaling pathway - cell viability counter screen (AID 743221; active = well fitted cell-killing curve with a large enough effect in the repeat runs, not every such curve was filed as active; also: nearly all actives have a fitted effect of over 50% in size)
Procedure, shortened: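 In GeneBLAzer FXR-UAS-bla HEK 293T cells stimulated with 50 uM chenodeoxycholic acid (final), compounds acted for 16 h at 37 C. Viability was assessed afterwards by CellTiter-Glo luminescence.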

[15] = target: Vitamin D3 receptor (Homo sapiens) (UniProt P11473); experiment: qHTS assay to identify small molecule agonists of the vitamin D receptor (VDR) signaling pathway (AID 743222; calls by dose curve)
Sequence of Vitamin D3 receptor (Homo sapiens) (P11473 whole entry, looked up): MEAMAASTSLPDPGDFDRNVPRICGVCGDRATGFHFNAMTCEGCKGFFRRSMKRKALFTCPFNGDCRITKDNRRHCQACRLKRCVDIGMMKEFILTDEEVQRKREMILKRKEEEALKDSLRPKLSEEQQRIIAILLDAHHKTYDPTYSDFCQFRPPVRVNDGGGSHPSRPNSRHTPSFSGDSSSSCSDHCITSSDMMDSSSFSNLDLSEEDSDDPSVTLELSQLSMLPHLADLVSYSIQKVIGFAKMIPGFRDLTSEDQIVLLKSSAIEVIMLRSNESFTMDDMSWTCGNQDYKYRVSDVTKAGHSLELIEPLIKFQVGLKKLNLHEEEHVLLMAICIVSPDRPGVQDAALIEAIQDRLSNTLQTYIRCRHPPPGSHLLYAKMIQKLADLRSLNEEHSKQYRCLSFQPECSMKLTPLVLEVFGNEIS
Procedure, shortened: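 VDR-bla cells, 2,000/well; 4 h preincubation 37C; cpd (DMSO) 16 h; LiveBLAzer B/G substrate 2 h RT; fluorescence intensity read.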

[16] = target: Vitamin D3 receptor (Homo sapiens) (UniProt P11473); experiment: qHTS assay to identify small molecule antagonists of the vitamin D receptor (VDR) signaling pathway (AID 743223; active = well fitted inhibition curve with a large enough effect in the signal ratio in the repeat runs, not every such curve was filed as active; the % refers to the signal ratio)
Procedure, shortened: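 Agonist 1alpha,25-dihydroxyvitamin D3 (3 nM in well) was added with each compound to VDR-bla cells preincubated 4 h. Cells stood 16 h at 37C, then FRET substrate 2 h at room temperature; fluorescence intensity recorded.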

[17] = qHTS assay to identify small molecule agonists of the vitamin D receptor (VDR) signaling pathway - cell viability counter screen (AID 743224); also: series mostly up to about 63 µM; nearly all actives have a fitted effect of over 50% in size
Procedure, shortened: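 Luminescence from CellTiter-Glo, read after 30 min at room temperature, reports viability of VDR-bla cells treated with compounds for 16 h at 37C in the wells used for the beta-lactamase FRET read.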

[18] = target: Bile acid receptor (Homo sapiens) (UniProt Q96RI1); experiment: qHTS assay to identify small molecule antagonists of the farnesoid-X-receptor (FXR) signaling pathway (AID 743217; active = well fitted inhibition curve with a large enough effect in the signal ratio in the repeat runs, not every such curve was filed as active; the % refers to the signal ratio)
Sequence of Bile acid receptor (Homo sapiens) (Q96RI1 whole entry, looked up): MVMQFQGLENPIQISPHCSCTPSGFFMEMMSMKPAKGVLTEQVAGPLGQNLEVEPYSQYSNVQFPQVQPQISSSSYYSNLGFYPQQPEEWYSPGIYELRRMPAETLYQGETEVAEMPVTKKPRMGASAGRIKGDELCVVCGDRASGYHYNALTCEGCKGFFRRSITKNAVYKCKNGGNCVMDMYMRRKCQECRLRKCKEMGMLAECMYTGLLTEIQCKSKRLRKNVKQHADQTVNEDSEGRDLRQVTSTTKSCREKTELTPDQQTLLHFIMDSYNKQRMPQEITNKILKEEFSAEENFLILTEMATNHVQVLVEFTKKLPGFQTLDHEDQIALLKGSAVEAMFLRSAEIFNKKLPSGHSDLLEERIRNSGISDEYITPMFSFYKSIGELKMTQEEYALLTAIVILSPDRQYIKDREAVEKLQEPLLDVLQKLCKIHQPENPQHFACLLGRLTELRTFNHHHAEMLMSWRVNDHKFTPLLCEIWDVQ
Procedure, shortened: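 HEK 293T FXR-UAS-bla, 5000 cells/well; compound + CDCA 50 uM final; 16 h, 37 °C; B/G FRET substrate 2 h RT; fluorescence.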

[19] = target: Bile acid receptor (Homo sapiens) (UniProt Q96RI1); experiment: qHTS assay to identify small molecule agonists of the farnesoid-X-receptor (FXR) signaling pathway (AID 743220; active = well fitted activation curve with a large enough effect in the signal ratio in the repeat runs, not every such curve was filed as active; the % refers to the signal ratio)
Procedure, shortened: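 Beta-lactamase reporter under UAS control in GeneBLAzer FXR HEK 293T cells (5000/well) measured with LiveBLAzer FRET substrate after 2 h at room temperature. Compound exposure lasted 16 h at 37C.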

Measured: Potency

O=C(O)CBr
not listed: [18] | [19]
inactive: all other assays above

CCC(=O)OC1(c2ccccc2)CCN(C)CC1
inactive: all assays above

CCC1(c2cccc(O)c2)CCCCN(C)C1 (configuration not stated)
not listed: [18] | [19]
inactive: all other assays above

Cn1c(CCCC(=O)O)nc2cc(N(CCCl)CCCl)ccc21
not listed: [11] | [14] | [15] | [16]
inactive: all other assays above

O=C(CCl)NCO
not listed: [5] | [16] | [18] | [19]
inactive: all other assays above

C=C1C[C@@H]2[C@H](CC[C@]3(C)C(=O)CC[C@@H]23)[C@@]2(C)C=CC(=O)C=C12
active: [5] 2.66 µM
not listed: [10] | [12] | [16] | [19]
inactive: all other assays above

NNCc1ccccc1
active: [1] 55.5 µM | [5] 5.55 µM
not listed: [4] | [15] | [16]
inactive: all other assays above

C/C=C/CC#N
not listed: [12] | [15] | [16] | [18]
inactive: all other assays above

CCSC(=O)Cl
not listed: [5] | [8] | [10] | [12] | [14] | [16]
inactive: all other assays above

CCOC(=O)NC(C)(C)Cc1ccc(Cl)cc1
inactive: all assays above

CCCN1CCC[C@@H]2Cc3[nH]ncc3C[C@H]21
active: [1] 9.44 µM
not listed: [10] | [11] | [12] | [15] | [16]
inactive: all other assays above

C=CC=O
not listed: [5] | [11] | [12] | [17] | [18] | [19]
inactive: all other assays above

CCOC(=O)CCl
not listed: [5] | [11] | [14]
inactive: all other assays above

CCC1(c2ccccc2)CCC(=O)NC1=O (configuration not stated)
not listed: [18] | [19]
inactive: all other assays above

CS(=O)(=O)Cl
not listed: [11] | [18] | [19]
inactive: all other assays above

Nc1c(Cl)c(F)nc(OCC(=O)O)c1Cl
not listed: [10] | [12] | [13] | [18] | [19]
inactive: all other assays above

CCCCCCC1CCOC1=O (configuration not stated)
not listed: [10] | [12] | [16] | [18] | [19]
inactive: all other assays above

C=C(C)[C@H]1CN[C@H](C(=O)O)[C@H]1CC(=O)O
not listed: [18] | [19]
inactive: all other assays above
